Activity calls are given as the source filed them.

For assay [1], the system named is Human papillomavirus type 1a protein E7 (residues 44-93). Description: HPV1a E7 fragment binders on microarrays, primary screen, biochemical, small-molecule microarray, residues 44-93, 635 nm fluorescence (AID 1108).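 Note: E7 fragment applied at 1 µg/mL in TBST for 1 h at 4 C; score combines spot fluorescence with its signal to noise ratio.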 The note with it: small-molecule microarray binding, fluorescence 635 nm; higher = more signal.
Assay [2] in a line: modulators of HCV replicon luciferase signal, primary screen, HCV replication inhibitor project, Huh7 cells, luciferase reporter (AID 1109).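 Note: huh7 hepatoma cells harbouring a luciferase neomycin HCV replicon reporter; luciferase luminescence as measure of HCV replicon replication; test concentration not given here.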 The note with it: 48 h, higher = more signal. On the technique in general: In antiviral work, replicon cells carry a viral genome segment that copies itself.
The target in assay [3] is Left-right determination factor 2 (Homo sapiens) (UniProt O00292). Description: LEFTY2 binders on small-molecule microarrays, primary screen, biochemical, small-molecule microarray, 635 nm fluorescence scan (AID 1110). The note with it: LEFTY2 binding, higher = more signal.
Assay [4] has as its target Calmodulin-1 (Homo sapiens) (UniProt P0DP23). The assay can be described thus: CALM1 binders on microarrays, EGTA buffer, profiling panel, biochemical, small-molecule microarray, Cy5-labelled CALM1 (AID 1111).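 Note: labelled calmodulin applied in Tris saline Tween buffer holding calcium plus EGTA and DTT.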 The settings on record: Cy5-CALM1 binding fluorescence, higher = more signal.
The target is the same in assay [5]. The assay can be described thus: calcium-bound CALM1 binders on microarrays, profiling panel, artefact control for SMM control-protein annotation, biochemical, small-molecule microarray, Cy5-labelled CALM1, plus calcium (AID 1112).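 Note: score merges spot fluorescence with signal to noise from triplicate slides.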 The settings on record: Cy5-CALM1 binding fluorescence, higher = more signal.
A short description of assay [6]: small-molecule microarray binders of probe aWnt5a, primary screen, biochemical, biotinylated probe, 635/667 nm fluorescence (AID 1113).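 Note: score merges 667 nm fluorescence intensity with signal-to-noise per printed feature.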 The note with it: higher = more signal.
The nature of assay [7]: small-molecule microarray binders of probe aShh, primary screen, biochemical, biotinylated probe, 635/667 nm fluorescence (AID 1114).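 Note: probe is biotin-labelled aShh protein from a stem cell growth factor screen; measures binding of labelled protein to compounds printed on the slide; score merges feature fluorescence at 667 nm with signal-to-noise.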 The note with it: higher = more signal.
Assay [8] can be described thus: small-molecule microarray binders of probe aNog, primary screen, biochemical, biotinylated probe, 635/667 nm fluorescence (AID 1115).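 Note: probe is biotinylated aNog protein used at 0.15 µg/mL for 1 h at 4 C; z-score combines 667 nm fluorescence of each spot with its signal to noise.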 The settings on record: higher = more signal.
For assay [9], the target named is Torsin-1A-interacting protein 1 (Homo sapiens) (UniProt Q5JTV8). The assay can be described thus: LAP1 binders from COS7 cell lysate, primary screen, small-molecule microarray, 635/667 nm fluorescence (AID 1116). The settings on record: COS7-hLAP1 lysate binding, 635 nm fluorescence, higher = more signal.
The target of assay [10] is Alpha-bungarotoxin (Bungarus multicinctus) (UniProt P60615). The assay can be described thus: alpha-bungarotoxin binders on microarray, profiling panel, artefact control for SMM control protein annotation, biochemical, small-molecule microarray, Alexa647 label, 635/667 nm fluorescence (AID 1117). The settings on record: alpha-BTX-A647 binding fluorescence, higher = more signal.

In the next assay the target is Albumin (Bos taurus) (UniProt P02769). The assay can be described thus: bovine serum albumin binders on microarray, profiling panel, artefact control for SMM control protein annotation, biochemical, small-molecule microarray, Alexa647 label, 635/667 nm fluorescence (AID 1118).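 Note: score merges 667 nm emission intensity and signal-to-noise per printed compound spot.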 The settings on record: BSA-A647 binding, fluorescence 635 nm, higher = more signal.
Assay [11] can be described thus: small-molecule microarray binders of probe aXIP, primary screen, biochemical, NeuroSMM set, 635/667 nm fluorescence (AID 1119).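 Note: probe is the protein aXip251-270 applied at 1 µg/mL to compound-printed slides; binding of probe to printed compounds measured as 667 nm fluorescence plus signal to noise.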 The settings on record: higher = more signal, called active from +8 up or from −8 down.
A short description of assay [12]: small-molecule binders of probe aNOTCH3, primary screen, biochemical, small-molecule microarray, 635/667 nm fluorescence (AID 1120).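 Note: probe is a biotin-tagged antibody raised against NOTCH3 rather than NOTCH3 protein; score merges spot fluorescence near 667 nm with spot signal to noise.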 The note with it: higher = more signal.
Assay [13] in a line: small-molecule binders of probe aNOTCH2, primary screen, biochemical, small-molecule microarray, 635/667 nm fluorescence (AID 1121).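 Note: score merges feature fluorescence read at 667 nm with its signal to noise.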 The settings on record: higher = more signal.
In assay [14] the target is Carbonic anhydrase 2 (Homo sapiens) (UniProt P00918). Description: CAII small-molecule binders, profiling panel, biochemical, small-molecule microarray, Alexa647-labelled CAII (AID 1122). The note with it: CAII-A647 binding fluorescence, higher = more signal.
Assay [15] is described as follows: COS7 lysate on small-molecule microarray, probe aHis, 635 nm (AID 1123).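 Note: z-score combines 667nm fluorescence intensity with signal-to-noise per printed compound spot.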 The settings on record: COS7 cell lysate, fluorescence, higher = more signal.
The nature of assay [16]: compound binding in COS7 lysate, probe aLAP1, primary screen, cell lysate, small-molecule microarray (AID 1124).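 Note: lysate comes from COS7 cells expressing LAP1 and is applied at 0.3 µg/mL; score merges spot fluorescence near 667 nm with signal-to-noise over triplicate slides.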 The note with it: probe aLAP1, fluorescence, higher = more signal.
A further assay has as its system Sam68 (KHDRBS1). Description: Sam68 small-molecule binders, primary screen, biochemical, small-molecule microarray, 635 nm fluorescence (AID 1125).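 Note: score merges 667 nm channel intensity with signal to noise over triplicate slides.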 The settings on record: small-molecule microarray binding, higher = more signal.
The test system of assay [17] is Chordin-like protein 2 (CHRDL2). Description: CHRDL2 small-molecule binders, primary screen, biochemical, small-molecule microarray, 635 nm fluorescence (AID 1126).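 Note: printed compound slides probed with Chrdl2 protein at 4 µg/mL for 1 h at 4 C; score merges 667 nm emission intensity with signal to noise over three replicate slides.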 The note with it: small-molecule microarray binding, fluorescence 635 nm; higher = more signal.
In assay [18] the target is Concanavalin-A (Canavalia ensiformis) (UniProt P02866). The assay can be described thus: ConA small-molecule binders, primary screen, artefact control for SMM control protein annotation, biochemical, small-molecule microarray, Alexa647 label, 635 nm (AID 1127).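 Note: z combines 667 nm emission intensity with signal-to-noise across three replicate slides.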 The note with it: ConA-A647 binding fluorescence, higher = more signal.
Chain of Concanavalin-A (Canavalia ensiformis) (P02866 whole entry, looked up): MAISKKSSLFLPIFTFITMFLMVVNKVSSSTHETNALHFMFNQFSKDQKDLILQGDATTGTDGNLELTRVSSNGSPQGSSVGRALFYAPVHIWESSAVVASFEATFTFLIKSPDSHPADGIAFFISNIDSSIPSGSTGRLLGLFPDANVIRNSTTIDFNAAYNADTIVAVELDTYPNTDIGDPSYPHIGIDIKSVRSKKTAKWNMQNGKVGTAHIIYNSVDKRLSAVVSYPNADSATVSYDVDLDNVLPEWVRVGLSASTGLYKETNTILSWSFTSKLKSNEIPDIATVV

Chain of Alpha-bungarotoxin (Bungarus multicinctus) (P60615 whole entry, looked up): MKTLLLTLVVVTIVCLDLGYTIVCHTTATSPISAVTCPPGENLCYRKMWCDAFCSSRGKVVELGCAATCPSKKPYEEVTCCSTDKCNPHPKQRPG
Chain of Albumin (Bos taurus) (P02769 whole entry, looked up): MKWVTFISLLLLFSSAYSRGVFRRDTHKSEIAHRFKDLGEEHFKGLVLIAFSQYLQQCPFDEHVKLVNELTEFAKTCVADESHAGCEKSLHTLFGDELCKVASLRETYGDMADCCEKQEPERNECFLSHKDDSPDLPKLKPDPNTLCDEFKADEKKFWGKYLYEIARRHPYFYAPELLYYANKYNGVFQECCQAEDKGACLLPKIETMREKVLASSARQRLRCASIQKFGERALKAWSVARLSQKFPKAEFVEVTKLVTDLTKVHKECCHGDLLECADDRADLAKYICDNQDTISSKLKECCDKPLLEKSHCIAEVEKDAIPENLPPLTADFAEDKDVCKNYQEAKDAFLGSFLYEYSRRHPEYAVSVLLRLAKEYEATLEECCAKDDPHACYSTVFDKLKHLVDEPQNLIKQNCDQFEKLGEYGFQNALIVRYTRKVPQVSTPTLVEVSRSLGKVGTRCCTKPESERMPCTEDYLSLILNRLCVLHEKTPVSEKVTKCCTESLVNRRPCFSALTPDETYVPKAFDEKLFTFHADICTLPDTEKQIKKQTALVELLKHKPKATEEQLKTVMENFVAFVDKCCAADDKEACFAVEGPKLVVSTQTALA
Chain of Left-right determination factor 2 (Homo sapiens) (O00292 whole entry, looked up): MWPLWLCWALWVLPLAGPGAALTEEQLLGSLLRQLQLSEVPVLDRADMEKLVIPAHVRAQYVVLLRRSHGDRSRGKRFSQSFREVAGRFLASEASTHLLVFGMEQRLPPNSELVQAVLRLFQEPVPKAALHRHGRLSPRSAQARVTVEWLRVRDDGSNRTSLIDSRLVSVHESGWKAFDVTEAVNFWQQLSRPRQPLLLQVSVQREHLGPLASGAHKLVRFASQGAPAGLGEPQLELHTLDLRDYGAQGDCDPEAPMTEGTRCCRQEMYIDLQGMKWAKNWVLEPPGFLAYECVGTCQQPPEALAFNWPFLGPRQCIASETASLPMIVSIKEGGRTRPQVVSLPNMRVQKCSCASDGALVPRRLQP
Chain of Torsin-1A-interacting protein 1 (Homo sapiens) (Q5JTV8 whole entry, looked up): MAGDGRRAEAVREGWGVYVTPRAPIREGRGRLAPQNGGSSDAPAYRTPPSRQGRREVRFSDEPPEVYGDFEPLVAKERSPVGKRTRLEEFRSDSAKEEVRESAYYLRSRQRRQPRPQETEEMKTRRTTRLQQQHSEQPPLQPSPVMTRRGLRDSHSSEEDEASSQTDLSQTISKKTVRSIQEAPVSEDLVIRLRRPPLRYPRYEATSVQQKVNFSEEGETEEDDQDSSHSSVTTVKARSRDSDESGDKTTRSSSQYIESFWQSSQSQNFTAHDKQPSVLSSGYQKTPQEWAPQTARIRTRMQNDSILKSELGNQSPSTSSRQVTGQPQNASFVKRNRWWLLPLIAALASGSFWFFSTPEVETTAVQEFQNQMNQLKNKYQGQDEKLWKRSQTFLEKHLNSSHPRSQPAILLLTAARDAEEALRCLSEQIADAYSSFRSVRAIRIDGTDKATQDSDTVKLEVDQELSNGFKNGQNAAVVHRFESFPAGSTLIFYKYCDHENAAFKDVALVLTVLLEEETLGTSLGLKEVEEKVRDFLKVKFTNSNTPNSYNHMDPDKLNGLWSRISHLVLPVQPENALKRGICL

Turning to `COc1ccc([Si](C)(C)[C@@H]2[C@@H](CC(=O)N3CCC[C@H]3CO)O[C@]3(C(=O)N(Cc4cccc(I)c4)c4ccccc43)[C@H]2C)cc1`, the composite z-score in [1] is 1.32; in assay [3] it was 1.39; in assay [4], 0.374; in assay [5] it was 0.935; in assay [6], 0.116; in [7], -0.138. Further, the composite z-score in assay [8] was -0.0173; in assay [9], 1.62; in [10], 0.181; in the assay with Albumin (Bos taurus), -0.392; in assay [12], 0.175; in [13], -0.0956. The composite z-score is 0.644 in assay [14]; 0.066 in [15]; 0.0817 in assay [16]; 1.31 with Sam68 (KHDRBS1); 1.45 in assay [17]; 0.938 in assay [18]. The same molecule came in with a z-score in assay [2] of -2.72. In [11], the composite Z-score was 0.119 (inactive).

`C#CCN1[C@H](/C=C/C2CC2)[C@H](Cc2ccccc2)OC(=O)[C@@H]1Cc1ccccc1`: the composite z-score was -0.306 in assay [1]; 0.294 in assay [3]; -0.707 in [4]; -0.414 in assay [5]; -0.164 in [6]; -0.0066 in assay [7]. The composite z-score in [8] was -0.401; in [9], 0.0223; in assay [10], 0.106; with Albumin (Bos taurus) it was -0.159; in assay [12], -0.124; in assay [13] it was -0.0759. In addition, the composite z-score in assay [14] was 0.2; in [15], 0.24; in assay [16], 0.092; in the assay with Sam68 (KHDRBS1), 0.257; in [17], 0.509; in assay [18], 0.0816. For the same molecule, in assay [2], the z-score is -2.87. Further, the composite Z-score in assay [11] was -0.95 (inactive).

For the molecule `C=CCNC(=O)[C@H]1[C@@H]2C(=O)O[C@@H](c3ccccc3)[C@@H](c3ccccc3)N2[C@@H](c2ccc(O)cc2)[C@]12C(=O)Nc1ccc(C#CCCO)cc12`, the composite z-score was -0.336 in assay [1]; 0.185 in assay [3]; -0.314 in [4]; 0.107 in assay [5]; -0.124 in assay [6]; 0.0982 in assay [7]. For the same molecule, the composite z-score in assay [8] is -0.161; in assay [9], -0.428; in assay [10], -0.503; with Albumin (Bos taurus), 0.138; in assay [12] it was -0.112; in [13], -0.198. The composite z-score in assay [14] is 0.656; in [15], -0.0099; in assay [16], 0.75; with Sam68 (KHDRBS1), -0.319; in [17], -0.559; in assay [18] it was -0.065. The molecule also yielded a z-score in [2] of 0.142. Further, the composite Z-score in [11] was -0.157 (inactive).

Take `C=C(/C(=C/C[C@H](OC(C)=O)c1ccc(OCCO)cc1)c1cc(C(=O)OC)ccc1OC)C(C)C`: the composite z-score in assay [1] was 1.16; in assay [3] it was 0.323; in assay [4] it was 1.17; in assay [5], 0.116; in assay [6], -0.0721; in assay [7], -0.2. In addition, the composite z-score in [8] was 0.775; in assay [9], 1.2; in assay [10] it was 0.179; with Albumin (Bos taurus), 0.322; in [12] it was 0.0562; in [13] it was -0.0666. In addition, the composite z-score in [14] was 0.767; in assay [15] it was 1.73; in [16], -0.144; in the assay with Sam68 (KHDRBS1), 1.31; in assay [17] it was 0.305; in assay [18], 0.883. In assay [2], this molecule yielded a z-score of -1.19. For the same molecule, in [11], the composite Z-score was 0.218 (inactive).

Consider `CCCC(=O)N(CCc1c[nH]c2ccccc12)[C@@H]1CC(C(=O)NCCO)=C[C@H](Oc2c(I)cc(CO)cc2OC)[C@H]1O`, for which the composite z-score is 0.434 in assay [1]; 0.362 in assay [3]; -0.0781 in [4]; -0.36 in assay [5]; -0.129 in [6]; -0.221 in assay [7]. The composite z-score in [8] is -0.234; in [9], 0.0957; in assay [10] it was -0.0162; in the assay with Albumin (Bos taurus), 0.0754; in assay [12], -0.0962; in assay [13] it was -0.085. Also, the composite z-score in assay [14] was 0.723; in assay [15], 0.532; in assay [16], -0.107; with Sam68 (KHDRBS1) it was 0.195; in [17] it was 0.144; in assay [18], 0.314. In assay [2], the z-score is 0.354. Besides, the composite Z-score in assay [11] is -0.471 (inactive).

The values are drawn from PubChem BioAssay.
